# In the supplement of paper PMC8975748:
# Structures can show the parent of a compound that is named as a salt.
# Tested on: Saccharomyces cerevisiae BY4741 SeMeCo community
# Assay: z-score of subpopulation abundance vs DMSO median, subpopulation auxotrophic for L; higher = larger share of this subpopulation than in DMSO controls
# Conditions: 10 µM; 24 h; SM minimal medium; subpopulation (auxotrophy): L
# Procedure: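 Fluorescent four-plasmid SeMeCo (self-establishing metabolically cooperating S. cerevisiae BY4741 community; plasmids pH-mRuby2, pL-mWasabi, pU-eCFP, pM-TagRFP657) was grown 24 h in minimal SM medium with each Selleck FDA-approved drug at 10 µM in 384-well plates. Cells were fixed and imaged by high-content confocal microscopy. For each auxotrophic subpopulation (and the prototroph), a z-score gives the deviation from the DMSO vehicle-control population median.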
row,Structure (SMILES),z-score of subpopulation abundance
1,CC/C=C(\C(=O)N[C@@H]1C(=O)N2C(C(=O)OCOC(=O)C(C)(C)C)=C(COC(N)=O)CS[C@H]12)c1csc(N)n1 [Cefcapene Pivoxil Hydrochloride],0.38
2,O=C([O-])CC(O)(CC(=O)[O-])C(=O)[O-].O=C([O-])CC(O)(CC(=O)[O-])C(=O)[O-].[Bi+3].[K+].[K+].[K+].[K+].[K+] [Bismuth Subcitrate Potassium],2.37
3,CSCC1CN(/N=C/c2ccc([N+](=O)[O-])o2)C(=O)O1 (stereo not given) [Nifuratel],3.68
4,OC[C@H]1O[C@H](OCC2O[C@@H](O)[C@H](O)[C@@H](O)[C@@H]2O)[C@H](O)[C@@H](O)[C@H]1O (stereo not given in full) [Melibiose],0.1
5,Cc1nc(C)c(Cl)c(O)c1Cl [Clopidol],0.46
6,CC1(C)S[C@@H]2[C@H](NC(=O)[C@H](N)c3ccc(O)cc3)C(=O)N2[C@H]1C(=O)O [Amoxicillin trihydrate],0.15
7,Clc1ccc(C(Cn2ccnc2)OCc2c(Cl)cccc2Cl)c(Cl)c1 (stereo not given) [Isoconazole nitrate],-3.43
8,Cc1[nH]cnc1CN1CCc2c(c3ccccc3n2C)C1=O [Alosetron Hydrochloride],0.02
9,CCOc1ccc2ccccc2c1C(=O)N[C@@H]1C(=O)N2[C@@H]1SC(C)(C)[C@@H]2C(=O)O [Nafcillin Sodium],0.95
10,Nc1nc2c(ncn2COC(CO)CO)c(=O)[nH]1 [Ganciclovir],0
11,CC(=O)O[C@]1(C(C)=O)CC[C@H]2[C@@H]3C[C@H](C)C4=CC(=O)CC[C@]4(C)[C@H]3CC[C@@]21C [Medroxyprogesterone acetate],-0.93
12,CCC(C)C1OC2(CCC1C)CC1CC(CC=C(C)C(OC3CC(OC)C(OC4CC(OC)C(O)C(C)O4)C(C)O3)C(C)C=CC=C3COC4C(O)C(C)=CC(C(=O)O1)C34O)O2 (stereo not given) [Ivermectin],-0.07
13,CCC1(C)CC(=O)NC1=O (stereo not given) [Ethosuximide],0.6
14,CCN(CC)CCOC(=O)c1ccc(N)cc1 [Procaine HCl],-0.69
15,COc1ccc(C(=O)NCc2ccc(OCCN(C)C)cc2)cc1OC [Itopride hydrochloride],0
16,O=C(O)Cc1ccccc1Nc1c(Cl)cccc1Cl [Diclofenac acid],0.08
17,O=C1OC(CN2CCOCC2)CN1/N=C/c1ccc([N+](=O)[O-])o1 (stereo not given) [Furaltadone HCl],-0.94
18,CC1(C)S[C@@H]2[C@H](NC(=O)[C@H](N)c3ccc(O)cc3)C(=O)N2[C@H]1C(=O)O [Amoxicillin],-0.63
19,COc1ccc(C(Cl)=C(c2ccc(OC)cc2)c2ccc(OC)cc2)cc1 [Chlorotrianisene],0.44
20,CC1(C)S[C@@H]2[C@H](NC(=O)[C@H](N)c3ccc(O)cc3)C(=O)N2[C@H]1C(=O)O [Amoxicillin Sodium],-0.33

row,Structure (SMILES),z-score of subpopulation abundance
1,Nc1c(Br)cc(Br)cc1CN[C@H]1CC[C@H](O)CC1 [Ambroxol HCl],-1.26
2,O=C1CCc2cc(OCCCCc3nnnn3C3CCCCC3)ccc2N1 [Cilostazol],0.75
3,CN1[C@@H]2CC[C@H]1C[C@@H](OC(c1ccccc1)c1ccccc1)C2 [Benztropine mesylate],0.17
4,CCCCC(=O)O[C@H]1CC[C@H]2[C@@H]3CCc4cc(O)ccc4[C@H]3CC[C@]12C [Estradiol valerate],-0.51
5,"CO[C@H]1C[C@@H]2CC[C@@H](C)[C@@](O)(O2)C(=O)C(=O)N2CCCC[C@H]2C(=O)O[C@H]([C@H](C)C[C@@H]2CC[C@@H](OP(C)(C)=O)[C@H](OC)C2)CC(=O)[C@H](C)/C=C(\C)[C@@H](O)[C@@H](OC)C(=O)[C@H](C)C[C@H](C)/C=C/C=C/C=C/1C [Ridaforolimus (Deforolimus, MK-8669)]",-0.55
6,Cc1onc(-c2c(Cl)cccc2Cl)c1C(=O)N[C@@H]1C(=O)N2[C@@H]1SC(C)(C)[C@@H]2C(=O)O [Dicloxacillin Sodium],1.32
7,COc1ccc(C(C)=O)c(O)c1 [Paeonol],0.17
8,Nc1c(CC(=O)O)cccc1C(=O)c1ccccc1 [Amfenac Sodium Monohydrate],-0.33
9,Fc1ccc([C@@H]2CCNC[C@H]2COc2ccc3c(c2)OCO3)cc1 [Paroxetine mesylate],0.03
10,CN(C/C=C/C#CC(C)(C)C)Cc1cccc2ccccc12 [Terbinafine HCl],-0.84
11,COCCCOc1ccnc(C[S+]([O-])c2nc3ccccc3[nH]2)c1C (stereo not given) [Rabeprazole],1.62
12,CC[C@@H]1/C=C(\C)C[C@H](C)C[C@H](OC)[C@H]2O[C@@](O)(C(=O)C(=O)N3CCCC[C@H]3C(=O)O[C@H](/C(C)=C/[C@@H]3CC[C@H](Cl)[C@H](OC)C3)[C@H](C)[C@@H](O)CC1=O)[C@H](C)C[C@@H]2OC [Pimecrolimus],3.91
13,C[C@@H](c1ncncc1F)[C@](O)(Cn1cncn1)c1ccc(F)cc1F [Voriconazole],-2.55
14,NC(=O)c1cn(Cc2c(F)cccc2F)nn1 [Rufinamide],1.41
15,CCCCCCCCCCCC(=O)O [Lauric Acid],-0.6
16,Cc1c(OCC(F)(F)F)ccnc1C[S@@+]([O-])c1nc2ccccc2[nH]1 [Dexlansoprazole],0.56
17,CO/N=C(\C(=O)N[C@@H]1C(=O)N2C(C(=O)O)=C(CSc3nnnn3C)CS[C@H]12)c1csc(N)n1 [Cefmenoxime hydrochloride],-0.06
18,CN(C)CCCN1c2ccccc2Sc2ccccc21 [Promazine hydrochloride],-0.38
19,CN1CCC[C@@H]1Cc1c[nH]c2ccc(CCS(=O)(=O)c3ccccc3)cc12 [Eletriptan HBr],0.61
20,CO/N=C(/C(=O)N[C@@H]1C(=O)N2C(C(=O)OCOC(=O)C(C)(C)C)=C(C)CS[C@H]12)c1csc(N)n1 [Cefetamet pivoxil hydrochloride],0.83
